From PubChem BioAssay
This is a sample that favours compounds with a hit; in the whole collection about 1.6% have one here.
KCNQ2 enhance: potentiators of rat KCNQ2 potassium channel; O88943; B-score at 10 µM; AID 2239; 310,000 compounds, 0.54% hits; CHO-K1 KCNQ2, FluxOR thallium flux fluorescence; hits give high values;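 active = fluorescence ratio B-score at least 3 SD of library B-scores, with initial fluorescence B-score within 3 of them, cut at about 5.3 in these data; same plate scores as AID 2156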;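 also: B-score of peak minus minimum over baseline fluorescence ratio after K+ and Tl+ stimulus; positive B-score means potentiation of KCNQ2 with more thallium influx and brighter signal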
KCNQ2 block: inhibitors of rat KCNQ2 potassium channel; O88943; CHO-K1 KCNQ2, FluxOR thallium flux, 20 min; hits give low values; B-score at 10 µM; 310,000 compounds, 1.1% hits; AID 2156;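 active = fluorescence ratio B-score at most minus 3 library SDs, with starting brightness B-score within 2 library SDs, cut at about -5.5 in these data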
Kir21 conf inh: confirmation of mouse Kir2.1 potassium channel inhibitors; shares compounds with KCNQ2 enhance; Kir2.1-expressing cells, FluxOR thallium flux fluorescence; hits give low values; Tl flux remaining, % of negative control (hits give low values), % at 10 µM; 2,300 compounds, 41% hits;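 active = Primary-screen hit whose thallium flux fell at least 3 control SD below untreated wells in both duplicates, with normal baseline fluorescence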;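 also: 0% = blank wells without stimulus and 100% = stimulated no-compound controls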
HEK293 ctr: alters thallium flux in parental HEK293 cells, Kir2.1 counter-screen; shares compounds with KCNQ2 enhance; FluxOR thallium flux fluorescence; 0% = unstimulated blank wells; FluxOR signal as % of negative control (100 = no effect), % at 10 µM; 2,300 compounds, 19% hits;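 active = dye signal at least 3 control SD above or below untreated wells in both duplicates, raw fluorescence within 3, either direction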;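 also: percent is based on the flux ratio of peak minus minimum fluorescence over baseline F0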
CHO-K1 Tl ctr: counter-screen for KCNQ2 potentiators: effect in parental CHO-K1 cells; shares compounds with KCNQ2 enhance; FluxOR thallium flux fluorescence; zero = vehicle mean+3SD, 100% = vehicle-minus-blank window; activity increase over 3SD of controls, % at 10 µM; 1,200 compounds, 43% hits; AID 2282;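 active = signal rise of at least 3 SD above the untreated control mean, in both duplicate wells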;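 also: counter screen of KCNQ2 potentiator hits so any rise reflects channel-independent effects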
KCNQ1 pot spec: tests whether KCNQ2 potentiators also act on human KCNQ1; shares compounds with KCNQ2 enhance; CHO KCNQ1 stable, FluxOR thallium flux fluorescence; beyond 3SD, as % of vehicle-control signal; 1,200 compounds, 28% hits; AID 2283; activation over 3SD threshold, % at 10 µM;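 active = fluorescence ratio rise of at least 3 SD of vehicle wells above their mean, in both replicate wells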;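 also: 0% = vehicle mean plus 3 SD and 100% = vehicle minus unstimulated blank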
KCNQ2 pot conf: rat KCNQ2 channel potentiator confirmation | shares compounds with KCNQ2 enhance | CHO-KCNQ2 cells, FluxOR thallium flux fluorescence | potentiation, less the hit threshold, % at 10 µM | 1,200 compounds, 68% hits | AID 2287;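 active = fluorescence ratio rising 3 SD or more over the vehicle control mean in both replicates, plus primary screen hit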;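 also: peak minus minimum thallium fluorescence divided by baseline after K/Tl stimulus; 0% = vehicle mean plus 3 SD and 100% = vehicle minus unstimulated blank difference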
Kir21 spec: selectivity of KCNQ2 potentiators: effect on mouse Kir2.1; HEK293 Kir2.1, FluxOR thallium flux fluorescence; activity over 3SD threshold, % at 10 µM; 1,200 compounds, 2% hits; shares compounds with KCNQ2 enhance;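 active = fluorescence ratio rise of at least 3 SD above the vehicle-control mean, seen in both replicates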;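 also: 0% = vehicle mean plus 3 SD and 100% = vehicle minus no-stimulus blank window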
KCNQ2 W236L pot: KCNQ2 potentiators acting on retigabine-insensitive rat KCNQ2 W236L mutant; shares compounds with KCNQ2 enhance; CHO KCNQ2-W236L, automated patch clamp current; current increase over 3SD of negative controls (%), hits give high values, % at 25 µM; 940 compounds, 10% hits;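 active = current increase at least 3 SD of the untreated controls above them in both duplicate recordings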
Target sequence (O88943 whole entry W236L, looked up): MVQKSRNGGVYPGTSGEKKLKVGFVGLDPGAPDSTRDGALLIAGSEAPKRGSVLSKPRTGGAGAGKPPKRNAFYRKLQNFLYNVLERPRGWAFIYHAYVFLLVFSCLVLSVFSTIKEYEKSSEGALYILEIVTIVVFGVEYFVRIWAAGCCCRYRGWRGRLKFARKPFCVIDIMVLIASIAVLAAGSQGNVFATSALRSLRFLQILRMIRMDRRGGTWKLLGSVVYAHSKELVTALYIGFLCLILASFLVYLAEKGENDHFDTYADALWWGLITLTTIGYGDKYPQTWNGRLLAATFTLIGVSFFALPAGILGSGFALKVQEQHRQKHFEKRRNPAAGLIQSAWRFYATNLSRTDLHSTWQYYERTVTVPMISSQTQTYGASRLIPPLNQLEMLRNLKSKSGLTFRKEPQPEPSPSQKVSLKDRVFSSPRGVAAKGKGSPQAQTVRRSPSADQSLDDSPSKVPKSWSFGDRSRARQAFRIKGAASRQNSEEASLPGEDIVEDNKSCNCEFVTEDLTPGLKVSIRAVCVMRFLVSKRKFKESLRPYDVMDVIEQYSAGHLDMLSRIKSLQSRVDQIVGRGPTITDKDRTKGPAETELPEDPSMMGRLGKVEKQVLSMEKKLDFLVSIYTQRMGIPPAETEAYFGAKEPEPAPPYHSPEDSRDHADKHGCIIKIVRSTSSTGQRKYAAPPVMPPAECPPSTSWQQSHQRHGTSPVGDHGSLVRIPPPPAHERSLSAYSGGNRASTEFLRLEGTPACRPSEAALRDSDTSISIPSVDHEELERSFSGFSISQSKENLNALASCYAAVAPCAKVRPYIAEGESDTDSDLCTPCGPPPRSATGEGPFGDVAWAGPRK
Numbers without * were called inactive; i = inactive; · = no result shown.

SMILES	KCNQ2 enhance	KCNQ2 block	Kir21 conf inh	HEK293 ctr	others
Cc1ccc(C(C(=O)NCc2ccc(F)cc2)N(C(=O)c2csnn2)C2CC2)cc1 (stereo not given)	·	i	·	·
COc1ccc(Cl)c(N2CCN(CCCNC(=O)Nc3ccc(C)cc3)CC2)c1	·	i	70%*	i
Cc1[nH][nH]c(=O)c1C(c1ccc(-c2cccc(Cl)c2)o1)c1c(C)[nH][nH]c1=O	-5.9	-5.9*	i	i
O=C(CC(NC(=O)C(F)(F)F)c1ccccc1)Nc1nnc(CCc2ccccc2)s1 (stereo not given)	0.33	i	·	·
Cc1ccc(NC(=O)C(OC(=O)c2ccccc2Cl)c2ccccc2)cc1Cl (stereo not given)	·	i	·	·
CCOC(=O)c1ccc(-c2csc(NC(=O)CN3CCC(C)CC3)n2)cc1	·	i	·	·
Cc1ccc(NC(=O)COC(=O)C2CC2C)c(S(=O)(=O)N2CCCCC2)c1 (stereo not given)	5.3*	i	i	i	CHO-K1 Tl ctr=-14;KCNQ1 pot spec=-17;KCNQ2 pot conf=-23;Kir21 spec=-50
COc1ccc(CNCC(O)COc2ccc(C)cc2[N+](=O)[O-])cc1 (stereo not given)	·	i	26%*	i
Cc1ccc(C)c(NC(=S)NNC(=O)c2csc3c2CCC(C)C3)c1 (stereo not given)	6.6*	i	i	171%*	CHO-K1 Tl ctr=-19;KCNQ1 pot spec=-33;KCNQ2 pot conf=-4;Kir21 spec=-40;KCNQ2 W236L pot=i
Cc1ccoc1C(=O)N1CCN(C(=O)c2occc2C)CC1	·	i	·	·
CCc1ccc(OCC(=O)NC2CCCCC2)c(Br)c1	23*	i	i	i	CHO-K1 Tl ctr=138*;KCNQ1 pot spec=-16;KCNQ2 pot conf=72*;Kir21 spec=-44;KCNQ2 W236L pot=i
Cc1cc(Br)c(NC(=O)COC(=O)C2CC2C)c(Br)c1 (stereo not given)	3.5	i	·	·
Cc1c(S(=O)(=O)NC2CCCCCC2)c(=O)n(C)c(=O)n1C	·	i	·	·
COc1ccccc1C(=O)N(CCN(C)C)c1nc2cc(C)cc(C)c2s1	·	i	·	·
O=C(CSc1nccc(-c2cccs2)n1)Nc1ccc(Cl)cc1	1.4	i	·	·
Cc1cc(C)c2cc(C#N)c(N3CCCN(C(=S)NCCCN(C)C)CC3)nc2c1	·	i	50%*	i
COc1ccc(CCNS(=O)(=O)CCNC(=O)c2ccc3c(c2)OCO3)cc1	0.07	i	·	·
CCCCN(C)C(=O)Cn1ncc2c3ccccc3n(CCC)c2c1=O	6*	i	i	i	CHO-K1 Tl ctr=113*;KCNQ1 pot spec=-17;KCNQ2 pot conf=-1;Kir21 spec=-36;KCNQ2 W236L pot=i
CC1CCCCN1CCNC(=O)C1CCCN(S(=O)(=O)c2cccc3nsnc23)C1 (stereo not given)	·	i	·	·
CC1(C)Cc2cccc(OCC(=O)OCC(=O)Nc3cccc(S(N)(=O)=O)c3)c2O1	·	i	·	·
COc1ccc(Oc2c(-c3ccc(O)cc3O)n[nH]c2C)cc1	·	i	61%*	i
CC(NC(=O)Cn1cc(Br)c([N+](=O)[O-])n1)c1ccccc1 (stereo not given)	·	i	·	·
Cc1cc(C)c(NC(=O)CC(C)(C)C)c(Cl)c1	25*	i	i	i	CHO-K1 Tl ctr=-8;KCNQ1 pot spec=-28;KCNQ2 pot conf=73*;Kir21 spec=-29;KCNQ2 W236L pot=i
Cc1ccc(-n2nnnc2C(Cl)c2nnnn2-c2ccc(C)cc2)cc1	·	i	39%*	i
O=C(Nc1ccc(Cl)cc1)C1C2C=CC3(O2)C1C(=O)N(CCCN1CCCCC1)C3C(=O)NC1CCCCC1 (stereo not given)	0.02	i	·	·
SMILES	KCNQ2 enhance	KCNQ2 block	Kir21 conf inh	HEK293 ctr	others
CCCn1cc(NC(=O)c2cc(-c3ccccc3)on2)cn1	5.7*	i	i	i	CHO-K1 Tl ctr=24*;KCNQ1 pot spec=-15;KCNQ2 pot conf=-60
CCN(CC)C(CNC(=O)c1cc(=O)[nH]c2ccccc12)c1ccccc1Cl (stereo not given)	·	i	·	·
Cc1ccc(S(=O)(=O)CCC(=O)c2ccc(F)cc2)cc1	·	i	·	·
CNC(=O)CSc1nc2cccnc2n1-c1ccc(F)cc1	0.15	i	·	·
OCCN1CCN(CCCN2c3ccccc3Sc3ccc(Cl)cc32)CC1	·	i	·	·
COc1cccc(NC(=O)NCCc2ccc(Cl)cc2)c1	·	i	·	·
COC(=O)c1cnc(N2CCCN(S(=O)(=O)c3ccc(C(F)(F)F)cc3)CC2)nc1C(F)(F)F	·	i	·	·
COc1ccc(F)cc1S(=O)(=O)N1CC(C)CC(C)C1 (stereo not given)	·	i	44%*	i
O=C(Nc1csnn1)c1csnn1	·	i	·	·
CCC(C)(C)n1nnnc1C(C(C)C)N(Cc1cccnc1)Cc1ccco1 (stereo not given)	·	i	·	·
COc1ccc(CCN2CC(C(=O)NC3CCOCC3)CCC2=O)cc1 (stereo not given)	1.2	i	·	·
CCOC(=O)N1CCN(C(=O)c2ccc(CS(=O)(=O)c3ccccc3OC)o2)CC1	0.24	i	·	·
Cc1ccccc1Cn1c(=N)n(CC(O)c2ccco2)c2ccccc21 (stereo not given)	·	i	64%*	i
O=C(NNC(=O)c1ccc2c(c1)OCO2)NC1CCCCC1	·	i	·	·
COc1cccc(N2CCc3c(C)nc4ccc(Cl)cc4c32)c1	·	i	20%*	i
Cc1cc(C)c2[nH]c(=O)c(C(c3nnnn3CC3CCCO3)N3CCC(C)CC3)cc2c1 (stereo not given)	·	i	·	·
O=C(NCCO)C1COc2ccccc2O1 (stereo not given)	0.89	i	·	·
Cn1nccc1C(=O)N1CCN(S(=O)(=O)c2ccc(Br)s2)CC1	·	i	·	·
CCn1c(O)c(N=NC(=O)CNC(=O)c2ccco2)c2ccccc21	2.6	i	·	·
COc1ccc(Br)cc1CN(C)C(=O)c1cnc(C)cn1	1.4	i	·	·
O=C(c1ccccn1)N1CCCC(N2CCN(c3ccccc3)CC2)C1 (stereo not given)	·	i	·	·
C#CC(CO)N(CCN(Cc1ccccc1)C(C#C)CO)Cc1ccccc1 (stereo not given)	·	i	62%*	i
CN(c1ccccc1C(=O)Nc1ccccc1-c1ccccc1)S(C)(=O)=O	·	i	·	·
Cc1ccc(C)c(CN2C(=O)NC3(CCCCCC3)C2=O)c1	1.2	i	·	·
CN(C)C(=O)c1c(C(F)(F)F)nn(C)c1Cl	0.98	i	·	·
COc1ccc(CC(=O)NC2CCSc3ccccc32)c(OC)c1 (stereo not given)	·	i	72%*	i
Cc1ccc(NC(=O)CN(C)C(=O)C2CC(=O)N(Cc3ccccc3)C2)cc1 (stereo not given)	·	i	·	·
